From PubChem
D2 PAM-1 – potentiates the human D2 dopamine receptor allosterically; P14416; DiscoveRx D2 beta-arrestin cells, luminescence, 90 min; 100% = 57 uM dopamine signal; potentiation, % (no concentration beside the values); hit rate 0.23% among 360,000; in the data active means potentiation above about 50%; inconclusive means mostly about 30% to 49%
Target sequence (P14416 whole entry, looked up): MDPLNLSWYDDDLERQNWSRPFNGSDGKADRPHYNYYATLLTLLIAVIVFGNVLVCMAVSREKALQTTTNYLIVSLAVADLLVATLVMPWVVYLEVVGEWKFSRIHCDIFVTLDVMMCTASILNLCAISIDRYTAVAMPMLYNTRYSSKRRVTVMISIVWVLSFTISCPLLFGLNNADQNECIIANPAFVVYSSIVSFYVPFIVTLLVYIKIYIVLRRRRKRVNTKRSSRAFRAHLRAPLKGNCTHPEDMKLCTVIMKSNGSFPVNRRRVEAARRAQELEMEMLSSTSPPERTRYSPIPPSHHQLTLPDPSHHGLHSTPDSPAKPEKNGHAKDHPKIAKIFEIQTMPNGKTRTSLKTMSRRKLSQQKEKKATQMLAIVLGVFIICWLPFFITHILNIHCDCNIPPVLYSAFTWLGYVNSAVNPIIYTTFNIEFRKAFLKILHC
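D2 cells co-treated with compound plus 50 nM dopamine (EC20) for 90 min at 37 deg C to detect potentiation. Beta-arrestin recruitment was read as enzyme-fragment luminescence after 1 h at ambient temperature. Full response was set by 57 uM dopamine.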
D2 antagonist – antagonizes the human D2 dopamine receptor; P14416; HEK293 TREx D2 cells, calcium flux, dopamine EC80; inhibition, % at 10 µM; hit rate 2% among 340,000; AID 485344; in the data active means inhibition above about 30%; inactive means below that, where a call was filed
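Calcium mobilization kinetics were recorded at 1 s intervals in tetracycline-induced HEK293 T-REx D2 cells, first for 180 s after compound addition and then 180 s after EC80 dopamine.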
D2 PAM-2 – positive allosteric modulators of human D2 dopamine receptor; potentiation, % at 10 µM; HEK293 T-REx D2, calcium flux, EC20 dopamine potentiation; hit rate 0.34% among 340,000;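 active means potentiation over 3 SD above the plate norm, cut at about 30% in these data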
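Calcium flux readout, no-wash dye, 1 read/s. Inducible HEK293 Trex D2 line, overnight 30 C. Compound alone 180 s (agonist flags), then EC20 dopamine, another 180 s to score potentiation.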
D2 ag-1 – agonists of human D2 dopamine receptor. HEK293 T-REx D2 cells, calcium flux agonist mode. P14416. AID 485358. hit rate 0.53% among 340,000. activation, % at 2 µM;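 active means activation over 3 SD above normal in the single-dose calcium agonist read, cut at about 30% in these data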
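HEK293 Trex D2 cells, tetracycline-induced, o/n 30 C 5% CO2; no-wash Ca dye, RT 30–90 min; 10-cycle baseline, 23 nl cpd added, kinetic Ca read 180 s; agonist hits = positive Ca response.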
D2 ag-2 – agonists of human D2 dopamine receptor (beta-arrestin) | P14416 | DiscoveRx PathHunter D2 beta-arrestin, luminescence, 90 min; 100% = 57 uM dopamine signal | activation, % (concentration not given with the values) | hit rate 0.084% among 360,000; in the data active means activation above about 40%; inconclusive means between about 15% and that limit
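DiscoveRx PathHunter D2 beta-arrestin cells (2,100/well) attached overnight, then compound-stimulated 90 min at 37 C in HBSS/10 mM HEPES/0.1% Tween-20 buffer; beta-galactosidase complementation read by luminescence after 1 h at ambient temperature. Dopamine 57 uM final (EC100) as control.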
A number is an active result; - = inactive; ? = inconclusive; . = no result shown. Only some compounds are listed: those with a hit (about 2.4% of all), similar ones and a draw of the others.

SMILES	D2 PAM-1	D2 antagonist	D2 PAM-2	D2 ag-1	D2 ag-2
c1ccc(Nc2ccccc2Nc2ccccn2)nc1	-	34	-	-	-
Cn1cnc(S(=O)(=O)N2CCC(C(=O)NCc3ccccc3)CC2)c1	.	.	-	-	.
CC1CCC(NC(=O)C2CC(=O)N(c3ccc4c(c3)OCCO4)C2)CC1 (stereo unspecified)	-	-	-	-	-
Cc1cc(C)nc(/N=C(\N)Nc2ccc(-c3ccccc3)cc2)n1	-	-	-	-	-
CC12CCC(=O)N1C(C(=O)N1CCN(c3cccc(Cl)c3)CC1)CS2 (stereo unspecified)	-	71	-	-	-
CCCCn1c(CCC(=O)O)ccc1-c1cccs1	-	40.4	-	-	-
O=C(COc1ccccc1)N/N=C/c1sc(=O)n(Cc2cccc(C(=O)O)c2)c1Cl	-	44.4	-	-	-
CCOC(=O)C1=C(CN2CCC(C(=O)OCC)CC2)NC(=O)NC1c1ccc(Cl)cc1 (stereo unspecified)	.	.	-	-	.
O=C(c1ccco1)N1CCC(c2nc3c(nnn3Cc3ccc(F)cc3)c(=O)[nH]2)CC1	-	-	-	-	-
Cc1ccc(-n2nnnc2CNC(=O)c2ccccc2)cc1C	.	.	-	-	.
Cc1nc(-c2ccc(F)cc2)c(CC(=O)N(C)CC(=O)Nc2ccc(Br)cc2C)s1	-	58.5	-	-	-
O=c1onc(-c2ccccc2Cl)n1-c1ccccc1Cl	58	.	.	.	40
O=C1N/C(=N/c2ccccn2)SC1Cc1ccccc1 (stereo unspecified)	-	-	-	-	-
O=C(Nc1cccc(C(F)(F)F)c1)C1CC(=O)N(CCc2ccccc2)C1 (stereo unspecified)	-	63	-	-	-
CCC(C)NCCCCOc1ccc(Cl)cc1C (stereo unspecified)	-	.	.	.	-
COc1ccccc1N1CCN(Cc2nc(-c3ccc(F)cc3)oc2C)CC1	-	80	-	-	-
CCOC(=O)N1CCN(C(=O)CSc2nnc(Cc3ccccc3)o2)CC1	-	-	30.8	-	-
O=C1c2ccccc2NC(c2ccc(F)cc2)N1Cc1ccccc1 (stereo unspecified)	-	-	-	-	-
O=C(O)CCc1nc2cc(C(F)(F)F)ccc2n(Cc2ccccc2)c1=O	-	-	-	-	-
C=C(C)C(=O)Nc1cccc(C2=NOC3(C2)C[C@@H](C(N)=O)N(C(=O)c2cc([N+](=O)[O-])cc([N+](=O)[O-])c2)C3)c1 (stereo partly specified)	84.0	-	-	-	-
COc1cc(C(=O)NCc2ccc(OCCN(C)C)cc2)cc(OC)c1OC	-	72	-	-	-
CCN(c1ccccc1)S(=O)(=O)c1ccc(C(=O)N(CCN(C)C)c2nc3c(F)cc(F)cc3s2)cc1	.	-	-	-	.
COc1ccc(C2Nc3ccccc3C(=O)N2NS(=O)(=O)c2ccccc2)cc1 (stereo unspecified)	-	39	-	-	-
COC(=O)c1ccccc1NC(=O)CN1CCN(C23CC4CC(CC(C4)C2)C3)CC1	-	72.2	-	-	-
CSc1ccc(C2c3c(oc4cc(C)cc(C)c4c3=O)C(=O)N2CCO)cc1 (stereo unspecified)	.	.	.	-	.
SMILES	D2 PAM-1	D2 antagonist	D2 PAM-2	D2 ag-1	D2 ag-2
Cc1ccccc1NC(=O)C1CCN(S(=O)(=O)c2ccccc2)CC1	.	.	-	-	.
Cc1cccc(Nc2nc(N)c([N+](=O)[O-])c(N3CCCC(C)C3)n2)c1 (stereo unspecified)	-	-	-	-	-
COCc1ccc(C(=O)N2CCCC(C(=O)c3ccc(SC)cc3)C2)s1 (stereo unspecified)	-	-	-	-	-
CCCCN(C(=O)c1cc2c(s1)CCC2)c1c(N)n(CCC)c(=O)[nH]c1=O	-	.	.	.	-
CCNc1nc(NCC)nc(N/N=C/c2ccc(N(C)C)cc2)n1	-	-	-	-	-
O=c1oc2cc(O)ccc2cc1-c1nc2c(s1)CCc1ccccc1-2	-	80.2	-	141.0	-
Oc1ccccc1NCC(O)Cn1ccc2ccccc21 (stereo unspecified)	58	-	-	-	-
Cc1c(NC2=C(Cl)C(=O)N(c3ccccc3)C2=O)c(=O)n(-c2ccccc2)n1C	-	38	-	-	-
CCOc1cccc2sc(N(CCN(C)C)C(=O)/C=C/c3cccs3)nc12	-	65.9	-	-	-
CN(CC1CCN(CCc2cccc(C(F)(F)F)c2)CC1)C(=O)c1ccc(F)cc1F	-	65	-	-	-
COC(=O)NC(=S)Nc1ccc(Oc2ccc(Cl)cc2Cl)c(Cl)c1	-	.	36.3	.	-
Cc1ccc(CN(Cc2cccn2-c2nnc(N3CCCC3=O)s2)C(=O)Nc2ccc(F)cc2)cc1	.	.	-	-	.
COc1cccc(NC(=O)CN(C)C(=O)CSc2nc(C)cc(C)n2)c1	-	41	-	-	-
CCN(C(=O)Cn1c(=O)n(Cc2ccccc2)c(=O)c2c1c1cc(OC)ccc1n2C)c1ccccc1	.	.	-	-	.
N#CCC(=O)Nc1ccc(C(=O)OCC(=O)NCc2ccc3c(c2)OCO3)cc1	-	44.0	-	-	-
Clc1ccc2c(c1)C(N1CCNCC1)=Nc1ccccc1O2	-	76	-	-	-
COc1ccc(Cl)cc1NC(=O)C(C)N1CCN(c2ccccn2)CC1 (stereo unspecified)	-	-	-	31	-
CCc1ncc(CN2CCC(C(=O)Nc3cccc(-c4cscn4)c3)CC2)cn1	-	-	-	-	-
COc1ccccc1N1CCN(C/C(C)=C/c2ccccc2)CC1	-	74.1	-	-	-
O=C(CNC(=O)c1cccs1)N/N=C/c1c(F)cccc1Cl	-	31	-	-	-
C[C@@H]1CN([C@H](C)CO)S(=O)(=O)c2ccc(Br)cc2O[C@H]1CN(C)C(=O)C1CC1	-	.	.	.	-
CCO[C@H]1OC(C(=O)N2CCCCCCC2)=C[C@@H](c2csc3ccccc23)[C@@H]1CCCO	-	-	-	-	-
CCCn1nc(C(=O)NCc2ccc3c(c2)OCO3)c2ccccc2c1=O	-	-	39	-	-
CC1=C(C(=O)N2CCOCC2)CC(CC(=O)NC2CCCCC2)C(=O)N1Cc1ccc(C(C)(C)C)cc1 (stereo unspecified)	-	.	.	.	-
CCc1nnc(SC(CC)C(=O)Nc2ccc(OC)c(Cl)c2)c2cc3occc3n12 (stereo unspecified)	.	.	-	-	.
SMILES	D2 PAM-1	D2 antagonist	D2 PAM-2	D2 ag-1	D2 ag-2
CCN(CC)CCOC(=O)c1ccc(Cl)cc1Cl	-	32.7	-	-	-
COc1cc(/C=C2/SC(=S)NC2=O)ccc1OS(=O)(=O)c1ccc(C)cc1	-	-	-	-	-
CC(C)(C)Cc1nnc(NC(=O)c2ccco2)s1	-	-	-	-	-
CCc1cc(=O)oc2c(CN3CCN(C)CC3)c(O)c(Cl)cc12	-	-	35	-	-
COc1cc(/C=N/Nc2cc(C)nc(NS(=O)(=O)c3ccc(C)cc3)n2)ccc1O	-	-	-	-	-
O=[N+]([O-])c1ccc(Cl)c(S(=O)(=O)Nc2cccc(-c3ccc(N4CCOCC4)nn3)c2)c1	-	34	-	-	-
